Test results from the OligoGym collection.
Further: reference of the scale not given here.

Each sequence was assayed against GTF2H5 (assay: pooled miR-30 sensor sort-seq; sequence = guide strand). Settings: shRNA.
Sequence TTGAATGATGAACTTCTTCCCC has a sensor-assay potency score (higher = more potent) of -0.395.
For TTCTGCTATTACAAAGACGTGA, the sensor-assay potency score (higher = more potent) was -0.0161.
For TAACCAATTCTGCTATTACAAA, the sensor-assay potency score (higher = more potent) was -1.59.
For TCTGCTATTACAAAGACGTGAG, the sensor-assay potency score (higher = more potent) was 0.353.
Work on TGAATGATGAACTTCTTCCCCA yielded a sensor-assay potency score (higher = more potent) of -0.103.

These sequences were tested against GUCY2F in the same assay as above. Settings: shRNA.
TTGAATTGTAGATGGTTCCAAA showed a sensor-assay potency score (higher = more potent) of -0.33.
TTATAAAGTAAGCAAATCCATT gave a sensor-assay potency score (higher = more potent) of -1.1.
Sequence TTGGTCGTTGTTCTGCAGCCTC has a sensor-assay potency score (higher = more potent) of -0.834.
With TTCCATTTCCATTTGAATCTGT the sensor-assay potency score (higher = more potent) was 0.512.
TTTCACATCTTGATTTGTCAGT was tested, and the sensor-assay potency score (higher = more potent) was -0.489.
TAAATTGAATTGTAGATGGTTC was tested, and the sensor-assay potency score (higher = more potent) was -0.461.
Work on TAATGGTCAACACTGCATCATA yielded a sensor-assay potency score (higher = more potent) of -1.31.
TGAAGAATTGTAACAGTGCTGA was tested, and the sensor-assay potency score (higher = more potent) was -0.218.
Sequence TAGATGGTTCCAAACAACGGTG has a sensor-assay potency score (higher = more potent) of -1.15.
Sequence TTGAAGAATTGTAACAGTGCTG has a sensor-assay potency score (higher = more potent) of 0.627.
TAATCTGGAAGCTTACACTGGC gave a sensor-assay potency score (higher = more potent) of 0.71.
Sequence TAATATTGGTCTTCTTCCCTTT has a sensor-assay potency score (higher = more potent) of -0.067.
